Assay outcomes as filed in PubChem BioAssay.
Nrf2 activator = qHTS of Nrf2 Activators; AREc32 ARE-luciferase reporter (MCF7-derived line), luminescence, 24 h; 410,000 tested, 0.31% active; Potency, µM (titrated, usually from 46.1 µM), without a hit: at the highest dose activation, actives largely listed as activators; also: potency is read from the fitted curve at half-maximal effect; % of control where 0% means no effect; nearly all actives have a fitted effect of over 65% in size
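Luciferase luminescence (Steady-Glo, 30 min at room temperature) served as the read-out of ARE activation in AREc32 cells treated with compounds for 24 hr at 37 deg C.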
A549 viability = Nrf2 qHTS screen for inhibitors: counterscreen for cytotoxicity | A549 ARE-Fluc cells, CellTiter-Fluor viability, 18-24 h | Potency, µM (titrated, usually from 46 µM), inactives show top-dose activity change, negative = cytotoxicity, hits mostly inhibitors | 390,000 tested, 0.16% active | AID 504648, 2011; also: potency is read from the fitted curve at half-maximal effect; % is scaled to controls: 0 for no effect and ±100 for the full control effect
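Cytotoxicity counterscreen: CellTiter-Fluor fluorescence was measured in A549 ARE_Fluc cells after 18-24 h of compound exposure in a concentration series. The subsequent BugLite luminescent read reports ARE-luciferase activity.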
IL-2 act = qHTS of IL-2 Activators. IL-2 activation reporter assay, cell-based qHTS; stimulated with anti-CD3/CD4/CD28 beads; in transgenic mouse T cells. activation, % (series mostly up to about 46 µM). 360,000 tested, 0.065% active. AID 652025, 2013; in the data active = activation above about 50%; inconclusive = mostly about 30% to 49%; also: 0% is about no effect
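Readout is EGFP and DsRed signal by fluorescent plate cytometry after 18 h at 37 degrees C. Transgenic mouse T cells (750/well) received compound for 60 min before bead stimulation (anti-CD3, anti-CD4, anti-CD28); memory T cells served as non-tolerant control.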
Nrf2 block = Nrf2 qHTS screen for inhibitors | A549 ARE-Fluc reporter, luciferase luminescence, 18-24 h | Potency, µM (highest dose often 46 µM), inactives show at the top dose activity change, negative = inhibition, actives largely listed as inhibitors | 360,000 tested, 2.1% active | AID 504444, 2011; also: potency is read from the fitted curve at half-maximal effect; % is scaled to controls: 0 for no effect and ±100 for the full control effect; nearly all actives have a fitted effect of over 60% in size
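Nrf2 function is reported as luminescence of an ARE-controlled luciferase in A549 cells. Compounds were tested at several concentrations, and a CellTiter-Fluor read on the same wells flagged cytotoxicity.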
Starred values were filed as active, the others as inactive; u = inconclusive; x = no result given; [ ] = dose if it differs, or a comment. In the library only some 2.3% were active in any assay of this set; here they are far more common. Unless noted, calls follow the shape of the dose curve; as a rule, active = well fitted curve in the direction sought with a large enough effect; inconclusive = small, poorly fitted or top-dose-only effect, or another doubt; inactive = no such curve, though single readings can be large; an effect the other way counts as inactive or inconclusive.

SMILES	Nrf2 activator	A549 viability	IL-2 act	Nrf2 block
Cc1cc2c(s1)c1cnn(Cc3ccccc3C)c(=O)c1n2C	x	-1.9%	x	-11.0%
O=C(c1ccc2c(c1)OCO2)N1CCN(c2ccc(C(F)(F)F)cn2)CC1	4.6%	-0.2%	-0.1	11.6µM*
Cc1ccccc1Cn1nc(C)c(NC(=O)c2cc3nc(-c4ccco4)cc(C(F)(F)F)n3n2)c1C	1.8%	-10.3%	0.6	20.6µM*
Clc1ccccc1-c1nn2c(-c3ccncc3)nnc2s1	0.2%	-5.8%	1.4	8.2µM*
Cc1sc2ncnc(N3CCC(C(=O)NNC(=O)COc4ccccc4Cl)CC3)c2c1C	-1.1%	0.0%	-5.4	u
CN(C)S(=O)(=O)c1cccc(C(=O)Nc2ccc(C(=O)Nc3cccc(S(N)(=O)=O)c3)cc2)c1	1.6%	2.8%	0.1	-5.8%
CC1CCCN(C(=O)N2c3ccccc3Sc3ccccc32)C1 (stereo not given)	-0.2%	u	-2.3	16.4µM*
N=c1c(S(=O)(=O)c2ccc(Br)cc2)cc2c(=O)n3ccccc3nc2n1Cc1ccccc1	0.1%	0.1%	-3.7	u
Cc1ccc(C(=O)C(C(=O)/C=C/c2ccccc2)=C2SCCCS2)cc1	-1.4%	u	-0.8	25.9µM*
O=S(=O)(c1ccc(Br)s1)N1CCN(c2ccnc3cc(Cl)ccc23)CC1	0.8%	-5.6%	-2.6	20.6µM*
O=C(NCCc1nc2ccccc2n1CCO)C1CCCCC1	x	-0.5%	x	-6.1%
Cc1ccccc1OCC(=O)Nc1ccccc1CO	10µM*	8.2%	1.0	x
COc1ccc(S(=O)(=O)NCCCCCC(=O)O)cc1C(=O)O	0.1%	-1.4%	0.1	-1.6%
O=C(c1ccc(C(F)(F)F)cc1)N1CCC(c2noc(-c3ccc(S(=O)(=O)N4CCCC4)cc3)n2)CC1	-1.2%	-24.9%	x	u
O=C(Nc1ccc(N2CCOCC2)cc1)c1cccc(S(=O)(=O)N2CCCCC2)c1	-0.3%	-12.9%	-0.1	20.6µM*
CN(C)c1ccc(NC(=O)CSC2=Nc3ccccc3C3=NC(CC(=O)NCc4ccc5c(c4)OCO5)C(=O)N23)cc1 (stereo not given)	2.6%	3.0%	x	x
CCc1cc2c(=O)c(-c3nc(C)cs3)c(CCCC(=O)O)oc2cc1O	2.9%	0.5%	-0.6	0.3%
CCN(CC)S(=O)(=O)c1cc(NC(=O)C(C)OC(=O)c2[nH]c(C)c(C(C)=O)c2C)ccc1C (stereo not given)	6.4%	-18.4%	-5.2	11.6µM*
CC(=O)Nc1ccc(S(=O)(=O)NCC2CCC(C(=O)NCc3ccccc3Cl)CC2)cc1 (stereo not given)	0.3%	8.0%	x	x
COCCCNC(=S)N1CCCN(c2nc3cc(C)ccc3cc2C#N)CC1	3.2%	-11.7%	0.0	16.4µM*
Cc1ccc(-c2nnc(SCC(=O)N/N=C/c3ccc(C)s3)n2-c2ccc(C)cc2)cc1	0.4%[9.22 µM]	u	1.1	20.6µM*
CC1CCN(C(=O)C(C)OC(=O)c2ccc(S(C)(=O)=O)c([N+](=O)[O-])c2)CC1 (stereo not given)	x	-6.6%	x	4.9%
N#C/C(=C/c1ccc(Cl)cc1)c1nc(-c2ccc(Br)cc2)cs1	-1.2%	1.6%	x	1.0%
CCOC(=O)C1=C(C)N(c2ccc(C)c(C)c2)C(=O)/C1=C\c1ccco1	0.9%	-13.7%	-2.3	-19.5%
CCn1c(SCC(=O)N/N=C/c2c[nH]c3ccccc23)nnc1-c1ccc(C(C)(C)C)cc1	0.0%	u	-1.6	16.4µM*
SMILES	Nrf2 activator	A549 viability	IL-2 act	Nrf2 block
COc1ccc(Cc2c(-c3ccccc3)nc3c4ccccc4ccn23)c(C)c1	5.01µM*	x	2.9	x
COc1cccc(OC)c1C(=O)N1CCN(Cc2ccc3c(c2)OCO3)CC1	-0.3%	0.4%	0.0	9.2%
Cc1ccc(NC(=O)CSc2nnc(-c3cccnc3)s2)cc1	-0.8%	-12.8%	0.2	12.3%
O=c1c2ccccc2nc(SCc2nc3ccccc3s2)n1Cc1ccco1	0.4%	19.1%[1.84 µM]	-0.1	4.61µM*
O=S(=O)(c1ccc2oc3ccccc3c2c1)N1CCCC1	0.0%	-1.4%	0.1	-16.2%
CC(/C=N/NC(=O)CSc1nc(C)cc(C)n1)=C\c1ccccc1	0.7%	1.4%	-1.1	-28.4%
CCOc1ccc(-c2nc(CSCC(=O)N3CCN(c4cccc(C(F)(F)F)c4)CC3)c(C)o2)cc1	-2.8%	u	x	x
Cn1nnnc1Sc1ncnc2scc(-c3cccc(Br)c3)c12	12.4%	-26.0%	-0.4	23.1µM*
CCCOc1ccc(CNC(=O)Cn2ncn3c(cc4sc(CC)cc43)c2=O)cc1	-0.3%	-4.6%	x	3.1%
COc1cccc(-c2n[nH]c3c2C(c2ccccn2)N(C)C3=O)c1 (stereo not given)	5.2%	3.3%	x	-1.9%
COc1cc(C)ccc1OCCSc1nc2ccc(NC(=O)c3ccco3)cc2s1	-0.5%	0.2%	x	u
Cc1c(C(=O)N2CCCC2)oc2c1-c1nn(CC(=O)NC(C)c3ccccc3)cc1CC2 (stereo not given)	0.6%	-4.4%	x	18.4µM*
CC1CCN(c2nc3ccccc3nc2C(F)(F)F)CC1	-1.1%	5.8%	x	u
CCN(Cc1ccccc1)S(=O)(=O)c1ccc(C(=O)N(CCCN(C)C)c2nc3c(C)c(C)ccc3s2)cc1	1.3%	u	-5.2	18.4µM*
O=S(=O)(Nc1cccc2ncccc12)c1cccs1	u	u	1.2	20.6µM*
COc1ccc(-c2nc(-c3ccc(NC(=O)c4ccncc4)cc3)no2)cc1OC	0.3%	0.1%	-3.4	13µM*
COc1ccccc1NC(=O)CSc1nc2ccccc2c2nc(-c3ccccc3)nn12	-0.9%	-2.7%	x	x
O=[N+]([O-])c1ccc(Oc2ccc(S(=O)(=O)N3CCOCC3)cc2)cc1	0.8%	-3.3%	0.1	25.9µM*
C[C@]12CCC(=O)C=C1[C@H](O)C[C@@H]1[C@@H]2[C@@H](O)C[C@@]2(C)[C@H]1CC[C@]2(O)C(=O)CO	-0.4%	-1.1%	-0.5	6.9%
COc1ccc(/C=C/C(=O)c2c(O)cc(C)oc2=O)c(OC)c1	26.3%	-22.8%	172.1*	u
Cc1ccc(-c2nc(NC(=O)CSc3nc(C)nc4sc5c(c34)CCCC5)ns2)cc1	0.1%	4.1%	x	4.3%
CN1CCN(C(=O)c2cc(COc3ccc(F)cc3Cl)on2)CC1c1ccccc1 (stereo not given)	4.5%	u	-3.1	13µM*
O=C(OCc1cc(=O)n2nc(-c3cccs3)sc2n1)c1ccc(F)cc1	5.9%	5.2%	x	-0.5%
Cc1ccccc1CN(c1ccc(C(=O)N2CCc3ccccc3C2)cc1)S(C)(=O)=O	0.6%	-26.6%	1.1	14.6µM*
COCCCNC(=O)CCCn1c(SCC(=O)c2ccc(F)cc2)nc2c(sc3ccccc32)c1=O	0.3%	6.4%	x	7.0%
CSc1ccc(C(=O)C2CCCN(S(=O)(=O)c3c(C)noc3C)C2)cc1 (stereo not given)	0.5%	-0.1%	-0.3	13µM*
NS(=O)(=O)c1ccc(CCNC(=O)CN2CCC(Cc3ccccc3)CC2)cc1	2.0%	-9.7%	-1.3	20.6µM*
Cc1ccc(-c2noc(-c3cccs3)n2)cc1	11.2µM*	-5.1%	-1.4	u
